NOD2-RIPK2 inh = NOD2-RIPK2 protein interaction inhibition; actives 0.38% (n = 360,000); AID 624267; CHO BLA complementation NOD2-RIPK2, CCF4 ratio; inhibition, % at 4.98 µM; in the data active = inhibition above about 21%;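 also: 0% = vehicle only and 100% = reference blocker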
Target sequence (O43353 whole entry, looked up): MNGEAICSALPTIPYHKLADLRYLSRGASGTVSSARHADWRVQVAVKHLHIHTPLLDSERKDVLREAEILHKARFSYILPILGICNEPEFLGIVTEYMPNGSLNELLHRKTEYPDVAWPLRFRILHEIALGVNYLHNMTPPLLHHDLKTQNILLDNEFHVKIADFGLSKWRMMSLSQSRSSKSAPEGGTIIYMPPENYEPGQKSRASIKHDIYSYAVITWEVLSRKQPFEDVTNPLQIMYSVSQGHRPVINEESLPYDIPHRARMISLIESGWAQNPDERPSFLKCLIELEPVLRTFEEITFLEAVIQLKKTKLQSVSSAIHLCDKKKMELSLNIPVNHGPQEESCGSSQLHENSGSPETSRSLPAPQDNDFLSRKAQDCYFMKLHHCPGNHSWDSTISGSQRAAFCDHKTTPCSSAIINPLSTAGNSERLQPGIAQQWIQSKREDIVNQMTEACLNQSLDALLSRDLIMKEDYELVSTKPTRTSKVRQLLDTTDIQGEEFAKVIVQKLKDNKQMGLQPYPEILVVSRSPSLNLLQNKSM
HSF-1 act = increases HSF-1 driven luciferase reporter signal; actives 1.7% (n = 300,000); activation, % at 9 µM; AID 504408; NIH3T3-HGL HSF-1 luciferase reporter, MG132, 8 h; 100% = twice DMSO control signal;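 active = mean replicate activation of at least 50% with a set share of replicates each reaching 50%; inconclusive = only one of those two conditions met; inactive = mean below 50% and too few replicates reaching it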;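 also: 0% = median of the neutral control wells and 100% = twice that signal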
HSF1 inh = HSF1 inhibition; actives 0.77% (n = 300,000); activity change, negative = inhibition, % at 7.5 µM (by protocol); AID 2098; NIH3T3-HGL HSE-luciferase, MG132-induced, luminescence 8 h; stronger effect = lower value;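 active = more than half of replicate wells show activity change below -50%, luminescence cut by over half; inconclusive = some wells, but at most half, below -50%; inactive = no replicate well below -50%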;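 also: luciferase reports HSF-1 transcriptional activity via heat shock element; 0% = median of DMSO wells and -100% = zero luminescence signal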
TLR4-MyD88 BLA = TLR4-MyD88 interaction inhibition in cells; HeLa CL3-4 TLR4/MyD88 BLA complementation, FRET ratio; inhibition, % at 8.4 µM; actives 0.18% (n = 200,000); AID 861; in the data active = inhibition above about 25%;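 also: 0% = vehicle and 100% = reference inhibitor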
TLR9-MyD88 block = blocks human TLR9 binding to MyD88; CHO BLA complementation TLR9-MyD88, CCF4 FRET ratio; inhibition, % at 4.98 µM; actives 0.21% (n = 340,000); AID 504734;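 active = inhibition above the mean over all tested compounds plus 3 SD, cut at about 21% in these data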;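 also: 0% = DMSO only wells and 100% = clavulanate BLA inhibitor control wells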
NOD2-RIPK2 conf = confirmation of human NOD2-RIPK2 interaction inhibitors; shares compounds with NOD2-RIPK2 inh; AID 624370; inhibition, % at 4.98 µM; actives 70% (n = 1,200); CHO cells, NOD2-RIPK2 BLA complementation, CCF4 FRET;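 active = mean inhibition across replicates above a set limit taken from the earlier primary screen, cut at about 21% in these data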;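 also: 0% = DMSO-only wells and the high end = clavulanate BLA-blocked wells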
NOD2 BLA counter = NOD2-RIPK2 counterscreen BLA reporter activity; shares compounds with NOD2-RIPK2 inh; CHO BLA reporter, CCF4 FRET ratio; inhibition, % at 4.98 µM; actives 57% (n = 1,200);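 active = mean inhibition above the low-control mean inhibition plus three low-control SD, cut at about 11% in these data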;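 also: 0% = DMSO only wells and 100% = clavulanate high control wells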
Numbers without * were called inactive; ? = inconclusive; · = no result given. The list is not random: actives were taken first. Their share in the collection is about 2.4%.

SMILES	NOD2-RIPK2 inh	HSF-1 act	HSF1 inh	TLR4-MyD88 BLA	TLR9-MyD88 block	NOD2-RIPK2 conf	NOD2 BLA counter
O=C(NCc1ccccc1)C(c1ccncc1)n1c(=O)c(-c2cc3ccccc3[nH]2)nc2ccccc21 (centres undefined)	54.0*	·	·	·	·	50.6*	67.1*
O=C(NCc1ccccc1)C(c1ccc(-c2ccccc2)cc1)n1c(=O)c(-c2cc3ccccc3[nH]2)nc2ccccc21 (centres undefined)	23.1*	·	·	·	·	42.4*	66.5*
Cc1cccc(S(=O)(=O)NC(=O)C2(C)CCN2C(=O)c2ccccc2CCc2ccccc2)c1 (centres undefined)	-3.7	·	·	·	·	·	·
Cc1ccccc1N1CCN(C(=S)c2ccccc2)CC1	24.1*	8.0	1.0	-30.0	2.6	-2.9	-1.5
O=C1c2cccc3cc([N+](=O)[O-])cc(c23)C(=O)N1CC1CCCO1 (centres undefined)	24.2*	-7.6	0.3	·	9.3	20.6	10.2
CCc1ccc2c(c1)/C(=C/C(=O)c1cccs1)C(=O)N2	47.2*	-5.7	9.9	16.7	10.8	41.7*	2.4
O=C(NCc1ccccc1)C1Cc2c(-c3ccc(Cl)cc3)ccnc2O1 (centres undefined)	21.4*	·	·	·	·	17.7	1.4
Cc1c2cnn(CC(=O)Nc3c(F)c(F)cc(F)c3F)c(=O)c2c(C)n1Cc1ccccc1F	23.7*	-0.4	-3.7	17.5	-4.2	9.6	-1.0
CC(C)(C)NC(=O)C(c1ccccc1F)n1c(=O)c(-c2cc3ccccc3[nH]2)nc2ccccc21 (centres undefined)	50.3*	·	·	·	·	46.3*	67.7*
O=C(N/N=C/c1ccccc1C(=O)O)c1ccc(COc2cccc3cccnc23)cc1	-5.4	3.4	-0.1	-6.3	0.7	·	·
Cc1cccc(C)c1NC(=O)C(C1CC1)n1c(=O)c(-c2cc3ccccc3[nH]2)nc2ccccc21 (centres undefined)	46.8*	·	·	·	·	42.5*	66.9*
CCCCn1c(N)c(N(CCC(C)C)C(=O)C2CCCC2)c(=O)[nH]c1=O	0.1	·	·	·	-0.8	·	·
CSc1cccc(NC(=O)CN(C)S(=O)(=O)c2ccc(F)cc2)c1	4.2	-4.0	-6.2	-8.0	3.0	·	·
CCc1cc2cc(C)ccc2nc1SCC(=O)NC1CCCC1	2.8	10.3	-1.2	·	-11.5	·	·
COc1cccc(C(=O)Nn2c(-c3cccs3)nc3ccccc3c2=O)c1OC	3.5	-10.6	2.4	-3.4	5.9	·	·
COc1ccc(Cl)cc1NC(=O)Cc1c(F)cccc1Cl	21.5*	-10.7	-5.9	-25.4	2.9	3.1	1.2
N#Cc1ccc(OCC(=O)NNC(=S)NC2CCCCC2)cc1	5.4	·	·	·	13.2	·	·
Cc1ccc(/C=N/Nc2ccnc3cc(Cl)ccc23)c(C)c1	21.2*	11.0	-8.1	-11.2	18.7	30.5*	41.8*
Cc1ccccc1OCC(O)COc1ccccc1C	-7.1	·	·	·	-0.1	·	·
Cc1ccc([C@H]2N[C@]3(CCCN(Cc4ccc(Cl)cc4)C3=O)[C@H]3C(=O)N(Cc4ccccc4)C(=O)[C@@H]23)cc1	1.6	·	·	·	-3.4	·	·
CC(C)CN(C(=O)Cn1nnc(-c2ccc(F)cc2)n1)C1CCS(=O)(=O)C1 (centres undefined)	-5.2	15.6	3.9	·	-9.3	·	·
COCCn1nnnc1C(c1ccc(OC)c(OC)c1)N1CCc2ccccc21 (centres undefined)	1.6	14.7	7.0	-3.7	2.9	·	·
O=C(/C=C/N1CCOCC1)c1coc2ccccc12	29.2*	1.8	-7.1	1.7	-5.1	-1.8	-7.6
C[C@H](CO)N1C[C@H](C)[C@@H](CN(C)C(=O)Nc2ccccc2)Oc2ccc(NC(=O)Cn3cnnn3)cc2C1=O	7.9	·	·	·	-10.8	·	·
c1ccc(-c2sc3ccccc3c2-c2ccc(OCCN3CCCC3)cc2)cc1	22.7*	·	·	·	-21.1	10.4	-1.1
SMILES	NOD2-RIPK2 inh	HSF-1 act	HSF1 inh	TLR4-MyD88 BLA	TLR9-MyD88 block	NOD2-RIPK2 conf	NOD2 BLA counter
CCCN1C(=O)S/C(=C/c2ccc(N3CCOCC3)o2)C1=O	41.0*	22.4	28.4	·	14.9	6.2	5.2
CCCCCNC(=O)C(c1cccc2ccccc12)n1c(=O)c(-c2cc3ccccc3[nH]2)nc2ccccc21 (centres undefined)	41.7*	·	·	·	·	36.4*	63.7*
O=[N+]([O-])c1ccc(OCCCOc2cccc3cccnc23)cc1	-3.3	32.6	12.8	·	-0.8	·	·
O=C(/C=C1\C(=O)Nc2ccccc21)/C=C1\C(=O)Nc2ccccc21	24.7*	·	·	·	13.7	73.7*	15.7*
Cc1ccc(-c2nn(-c3ccccc3)cc2CN(Cc2ccccc2)C(=O)c2ccco2)o1	36.3*	38.4	22.2	-3.5	8.3	1.9	-6.8
CCN(CC)c1ccc(C(=O)NNC(=O)CCl)cc1	-2.5	-1.6	-2.5	-6.0	-1.0	·	·
Cc1ccccc1NC(=S)NCc1ccc2c(c1)OCO2	38.8*	3.3	2.0	10.3	7.9	-1.8	-3.3
CN(O)/C=C1\C(=O)Nc2ccccc21	8.9	-7.6	1.8	-7.8	-3.7	·	·
CCCc1cc(=O)[nH]c(SCC(=O)N2CCCC2=O)n1	2.7	5.1	5.6	·	7.9	·	·
Cc1ccc2c(c1)=N/C(=N\c1[nH]c(O)c3ccccc13)N=2	29.4*	·	·	·	-2.9	50.6*	48.5*
CCNC1=C(Cl)C(=O)c2ccccc2C1=O	6.4	26.5	15.2	13.8	-3.1	·	·
CC(C)(C)c1cc(C2COC(=O)COCCOCC(=O)OCCOCCO2)cc(C(C)(C)C)c1O (centres undefined)	-3.6	·	·	·	-4.2	·	·
Cc1ccc2nc(N(CCN(C)C)C(=O)/C=C/c3cccs3)sc2c1	22.4*	6.7	-2.0	-14.8	16.1	32.3*	25.2*
CS(=O)(=O)N(CC(=O)Nc1cccc(Br)c1)Cc1ccccc1	-0.5	-9.6	3.3	·	-3.5	·	·
O=C(C[n+]1ccccc1)c1ccc(NC(=O)c2ccccc2)cc1	35.2*	-6.4	0.9	15.1	-0.2	-1.1	-6.7
Nc1c(C(=O)Nc2ccc(Br)cc2)sc2nc(-c3ccco3)ccc12	26.3*	14.0	6.2	23.5	35.9*	67.0*	66.2*
Cc1nc(N)nc(N(C)c2ccccc2)c1Br	11.9	·	·	·	-6.4	·	·
CCCCCNC(=O)C(c1ccccc1)n1c(=O)c(-c2cc3ccccc3[nH]2)nc2ccccc21 (centres undefined)	46.3*	·	·	·	·	40.1*	63.9*
Cc1noc2ncnc(Sc3ccccc3Cl)c12	27.9*	23.0	24.5	9.6	19.9	22.8*	-5.6
ON=C(CCc1ccccc1)CCc1ccccc1	-5.8	·	·	·	-10.4	·	·
CCOC(=O)c1c(C)[nH]c(C)c1C(=O)COC(=O)c1nn(CC)c(=O)c2ccccc12	8.7	·	·	·	-1.4	·	·
Cc1ccccc1/C=N/Nc1ccnc2cc(Cl)ccc12	-7.0	41.6	9.4	7.5	7.0	·	·
